From PubChem BioAssay
Jurkat NFkB inh: inhibitors of induced NF-kB luciferase reporter, primary screen, TCR NF-kB activation inhibitor project, cell-based, luminescence, uHTS; Jurkat, PMA/ionomycin-induced NF-kB luciferase reporter; inhibition, % at 4 µM; 0.53% of 330,000 active; AID 435003, 2010; in the data active = inhibition above about 50%
Gli-Sufu block: Gli-Sufu pathway antagonists, primary screen, luciferase luminescence, Sufu-KO-LIGHT cells, uHTS | Sufu-KO-LIGHT fibroblasts, Gli luciferase reporter luminescence | inhibition, % at 5 µM | 0.74% of 340,000 active;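 active = inhibition above about 55%, limit read from the data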;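 also: 0% = DMSO-treated cells and 100% = wells with medium but no cells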
Mdm2 MdmX PPI: inhibitors of human Mdm2-MdmX association, primary screen, cell-based, luminescence, split luciferase, SaOS-2, uHTS. inhibition, % at 8 µM. AID 485346, 2010. Protein Mdm4 (Homo sapiens) + E3 ubiquitin-protein ligase Mdm2 (Homo sapiens), …. SaOS-2 split-luciferase Mdm2/MdmX complementation. 3% of 330,000 active;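 active = inhibition of at least 50% at 8 µM in the primary screen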
Target sequence (O15151 whole entry, looked up): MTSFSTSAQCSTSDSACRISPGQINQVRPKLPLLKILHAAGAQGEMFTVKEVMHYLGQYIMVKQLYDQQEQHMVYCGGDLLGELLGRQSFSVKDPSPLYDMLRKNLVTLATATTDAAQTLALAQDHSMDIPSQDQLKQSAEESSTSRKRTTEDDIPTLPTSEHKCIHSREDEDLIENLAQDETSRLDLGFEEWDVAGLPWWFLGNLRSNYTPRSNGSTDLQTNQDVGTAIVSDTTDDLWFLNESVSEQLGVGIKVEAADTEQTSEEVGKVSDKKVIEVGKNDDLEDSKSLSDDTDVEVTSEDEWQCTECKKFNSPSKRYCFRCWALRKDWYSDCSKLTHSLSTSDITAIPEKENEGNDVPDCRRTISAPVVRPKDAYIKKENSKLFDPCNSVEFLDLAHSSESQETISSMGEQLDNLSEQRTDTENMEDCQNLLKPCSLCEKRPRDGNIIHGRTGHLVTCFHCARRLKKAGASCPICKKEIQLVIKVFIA
Target sequence (Q00987 whole entry, looked up): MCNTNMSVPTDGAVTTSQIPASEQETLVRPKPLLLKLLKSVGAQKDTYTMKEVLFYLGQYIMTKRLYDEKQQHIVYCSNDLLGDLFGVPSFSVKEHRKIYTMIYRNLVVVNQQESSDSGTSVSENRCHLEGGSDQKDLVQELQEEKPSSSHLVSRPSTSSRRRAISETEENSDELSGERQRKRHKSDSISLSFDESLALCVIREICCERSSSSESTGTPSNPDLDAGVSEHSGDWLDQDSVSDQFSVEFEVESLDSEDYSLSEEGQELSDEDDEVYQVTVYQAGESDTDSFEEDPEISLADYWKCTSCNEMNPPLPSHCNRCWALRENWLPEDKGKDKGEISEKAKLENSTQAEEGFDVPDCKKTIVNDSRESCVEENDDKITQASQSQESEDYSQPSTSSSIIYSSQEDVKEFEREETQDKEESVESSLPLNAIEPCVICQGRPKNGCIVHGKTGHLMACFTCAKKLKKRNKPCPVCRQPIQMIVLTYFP
697 NFkB inh: inhibitors of PMA/ionomycin-induced NF-kB reporter, 697 cells, primary screen, B-cell NF-kB inhibitor project, cell-based, luminescence, uHTS. inhibition, % at 4 µM. 697 B-cell NF-kB luciferase reporter, 16 h. AID 435022, 2010. 0.33% of 330,000 active; in the data active = inhibition above about 35%
Beta cell apopt: inhibitors of cytokine-induced beta cell apoptosis, primary screen, luminescence | protection from apoptosis, % (test concentration not listed) | 0.8% of 300,000 active | INS-1E cytokine-induced death, ATP luminescence, 48 h; percent of positive-control rescue, neutral wells zero;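 active = Every replicate reaches about 75%, or at least half do and their mean reaches it too, limit read from the data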;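 also: 0% = cytokine-treated negative control wells and 100% = positive control rescue; higher means more ATP so stronger rescue from cytokine killing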
CSC inhib: cancer stem cell viability inhibitors, primary screen, luminescence; cancer stem cell-like cells viability; inhibition, % at 7.5 µM; 1.1% of 300,000 active; in the data active = inhibition above about 75%; tested in HMLE shEcad cells
Jurkat NFkB conf: PMA/ionomycin-induced NF-kB reporter inhibitors, Jurkat retest, confirmation, T-cell NF-kB inhibitor project, cell-based, luminescence, single concentration | inhibition, % at 4 µM | Jurkat NF-kB luciferase, 16 h | 27% of 2,700 active | shares compounds with Jurkat NFkB inh | AID 435020, 2010;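 active = inhibition reaching about 45% at 4 µM in either replicate, limit read from the data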;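 also: plate controls were PMA/ionomycin stimulated DMSO wells for no effect and unstimulated DMSO wells for full effect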
697 NFkB conf: PMA/ionomycin-induced NF-kB reporter inhibitors, 697 retest, confirmation, B-cell NF-kB inhibitor project, cell-based, luminescence, single concentration; 697 B-cell NF-kB luciferase, 16 h; shares compounds with 697 NFkB inh; inhibition, % at 4 µM; 35% of 2,000 active; AID 449746, 2010; in the data active = inhibition mostly above about 28%, no sharp cut-off; inactive = mostly below about 22%
Mdm2-MdmX conf: Mdm2-MdmX complex disruptors, retested hits, confirmation, luminescence, single concentration | shares compounds with Mdm2 MdmX PPI | Mdm2-MdmX binding, luminescent assay | inhibition, % at 8 µM | 55% of 10,000 active | AID 489028, 2010; in the data active = inhibition above about 40%
Full FLuc ctr: full-length luciferase signal inhibition, confirmation, counter-screen for Mdm2/MdmX interaction inhibitor project, cell-based, single concentration, SaOS-2; shares compounds with Mdm2 MdmX PPI; SaOS-2 full-length luciferase counterscreen, luminescence; inhibition, % at 8 µM; 77% of 6,200 active; AID 504607, 2011;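 active = mean inhibition at 8 µM reaching about 37%, which flags the compound as non-specific, limit read from the data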;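 also: p53-null SaOS-2 cells with luciferase driven by a doxycycline-inducible promoter; compound on cells about two nights before reading with doxycycline added after day one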
* hit, by the source's call; i = inactive; / = no result given. This is a sample that favours compounds with a hit; in the whole collection about 4.5% have one here.

SMILES	Jurkat NFkB inh	Gli-Sufu block	Mdm2 MdmX PPI	697 NFkB inh	Beta cell apopt	CSC inhib	Jurkat NFkB conf	Mdm2-MdmX conf	Full FLuc ctr	others
Nc1c(C(=O)Nc2cccc(F)c2)nnn1-c1ccc2c(c1)OCCO2	-155.4	-102.8	-112.0	-362.4	4.6	-10.7	-144.5	/	/	697 NFkB conf=-486.6
CCC(C)c1ccc(NC(=O)c2cccs2)cc1 (centres undefined)	-186.9	-127.1	-276.9	-381.5	14.7	17.4	-137.3	/	/	697 NFkB conf=-294.1
CCCCOc1ccc(C(=O)N(C)CC(=O)Nc2ccc(C)cc2)cc1	9.6	7.4	-11.2	6.6	-5.3	-5.6	/	/	/
COc1cc2ccccc2cc1C(=O)Nc1ccc(C)cn1	-159.1	-102.7	-133.1	-159.8	5.6	6.1	-112.5	/	/
O=c1c2ccccc2cnn1-c1ccc2ccccc2c1	-207.0	-82.8	-104.9	-289.9	-0.8	6.8	-123.0	/	/	697 NFkB conf=-293.9
COc1ccc(OC)c(C2C3=C(COC3=O)Nc3cc4c(cc32)OCO4)c1 (centres undefined)	77.5*	14.0	55.2*	43.2*	50.4	/	42.2	68.5*	124.6*	697 NFkB conf=39.3*
O=C(Nc1nccs1)c1ccc(COc2ccc(F)cc2)o1	-37.5	-22.5	-56.5	-55.5	1.2	25.7	/	/	/
O=C(Nc1ccccc1C(=O)NC1CCCC1)NC1CCCC1	-1.7	4.8	-6.4	-2.8	-4.7	-0.1	/	/	/
COc1cc(/C=C(/C#N)c2nc3ccccc3[nH]2)ccc1OCC(=O)Nc1ccccc1C	52.8*	-4.0	100.3*	12.8	3.1	83.1*	19.1	17.3	/
COc1ccc(/C=C/C(=O)c2cc(F)ccc2OC(=O)c2ccccc2C)cc1OC	59.7*	41.8	60.6*	-97.7	49.7	48.6	9.2	66.4*	117.0*
COc1cc2sc3ccc(C#CC4(O)CCCCC4)cc3c(=O)c2cc1OC	-297.5	-11.5	31.1	-332.0	35.9	10.4	-86.0	/	/	697 NFkB conf=-410.6
Cc1c(C(=O)OCC(C)C)[nH]c2c1C(=O)CC(c1ccco1)C2 (centres undefined)	64.8*	43.6	75.1*	-29.0	27.9	/	6.3	54.3*	76.6*
O=C(Nc1ccc(Br)cc1)c1cc(-c2ccncc2)nc2ccccc12	57.2*	-4.0	62.4*	-31.7	0.7	-5.2	27.6	50.9*	45.4*
O=C(CCN1C(=O)/C(=C/c2ccccc2F)SC1=S)Nc1ccccn1	13.6	-2.8	12.0	-4.9	-7.2	-1.5	/	/	/
C#CC(=O)N(c1ccc(OC)cc1OC)C(C(=O)NC1CCCC1)c1cccs1 (centres undefined)	90.0*	57.4*	88.8*	97.3*	64.1	-2.0	66.6*	100.2*	51.2*	697 NFkB conf=103.6*
CC(=O)c1cc2c(C)c(C(=O)c3ccccc3)oc2cc1O	-185.9	-88.9	-159.0	-362.4	-5.4	0.5	-92.7	/	/	697 NFkB conf=-302.8
O=C1c2cccc3cc([N+](=O)[O-])cc(c23)C(=O)N1CCN1CCCC1	86.5*	74.8*	90.0*	-167.7	/	/	57.1*	95.8*	52.6*
O=C(Nc1ccc2nn(-c3ccccc3)nc2c1)c1cccnc1	-56.2	-21.4	-25.2	-37.1	0.8	-5.4	/	/	/
O=C(NC(=S)Nc1cccc(Cl)c1N1CCCCC1)c1ccc2c(c1)OCCO2	50.3*	-2.7	61.4*	-28.9	15.8	82.1*	2.1	63.0*	56.7*
COc1ccc(-c2nc(-c3ccccn3)no2)cc1	76.8*	69.0*	88.7*	48.4*	89.1*	87.6*	86.1*	90.8*	53.7*	697 NFkB conf=38.8*
CCSc1cc(C)nc2c(-c3ccccc3)cnn12	-152.5	-64.7	-127.1	-263.6	2.1	12.6	-100.3	/	/	697 NFkB conf=-269.2
CN1CCN(c2ccc(-c3cccc(NC(=O)COc4ccc(Cl)cc4)c3)nn2)CC1	-178.7	-27.0	-26.5	-128.8	/	48.0	-54.5	/	/
CCc1noc(C)c1C(=O)NC1CC(C)(C)Cc2c1cnn2-c1ccccc1 (centres undefined)	3.6	/	18.1	-12.7	/	-10.4	/	/	/
O=C(N/N=C/c1ccsc1)c1cc(-c2ccncc2)nc2ccccc12	55.3*	44.5	51.9*	-75.2	7.0	57.6	19.1	38.1	66.3*
O=C(Nc1ccccc1)C(=O)Nc1ccc2c(c1)N(C(=O)C1CC1)CCC2	-163.0	-89.9	-79.5	-151.2	30.8	/	-71.2	/	/
SMILES	Jurkat NFkB inh	Gli-Sufu block	Mdm2 MdmX PPI	697 NFkB inh	Beta cell apopt	CSC inhib	Jurkat NFkB conf	Mdm2-MdmX conf	Full FLuc ctr	others
C=C(C)COc1ccc(-c2[nH]ncc2-c2ccc(OC)c(OC)c2)c(O)c1	63.7*	6.2	65.6*	-60.2	23.8	92.0*	62.4*	59.8*	55.9*
Nc1cc(N)nc(SCC(=O)NC2CCCCCCC2)n1	7.7	0.8	12.4	2.8	/	/	/	/	/
CCN(CC)c1ccc2nc3ccc(N)cc3[n+](-c3ccccc3)c2c1	82.8*	92.5*	91.7*	20.2	/	/	68.4*	92.8*	23.6
CCCCCN=C(N)N/N=C/c1c[nH]c2ccc(OC)cc12	99.6*	31.0	99.0*	-12.6	55.9	119.2*	30.8	97.6*	30.4
CCC(C)NC(=O)c1cc2cc3ccc(OC)cc3nc2s1 (centres undefined)	-213.7	-132.6	-222.3	-274.5	/	-17.3	-112.3	/	/	697 NFkB conf=-187.4
COc1ccc(C(=O)Nc2ccc([N+](=O)[O-])cn2)c(OC)c1	-167.3	-77.0	-98.3	-222.9	-2.9	33.1	-94.8	/	/
Cc1ccc(N/C=C(/C#N)c2ccsc2)cc1C	-172.2	-9.8	-250.5	-160.5	9.2	22.6	-48.0	/	/
Cc1cccc(-c2cc3c(N=O)c4ccccc4c-3n[nH]2)c1	-204.6	-69.6	-31.6	-339.0	26.5	/	-86.7	/	/	697 NFkB conf=-335.8
Cc1ccsc1/C=N/NC(=O)c1cc(-c2ccncc2)nc2ccccc12	58.2*	44.9	57.5*	23.6	3.7	78.3*	55.5*	59.6*	58.0*
O=C(Oc1ccc2ccccc2c1Cl)N1CCCC1	-153.6	-99.4	-133.5	-386.0	-4.5	17.4	-100.7	/	/	697 NFkB conf=-336.6
